The list is not random: actives were taken first. Their share in the collection is about 8.1%.
Epigenetic derep: epigenetic control regulation, reporter derepression | 0.2% of 280,000 active | murine LDR cells, GFP reporter derepression, 30 h | Potency, µM (top dose mostly 53.9 µM), inactives show at the top dose GFP activation, usual class: activators; further: % of control where 0% means no effect; nearly all actives have a fitted effect of over 60% in size
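Readout is the number of GFP-expressing murine LDR cells, counted by cytometry following washing. Cells were treated with compound for 30 h at 37 C; the stably integrated CMV-GFP locus is normally silent.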
ClpP mod: qHTS Assay for Activators of ClpP | ATP-dependent Clp protease proteolytic subunit (Bacillus subtilis (strain 168)), P80244 | Potency, µM (highest dose often 57.5 µM), inactives show at the top dose activity change, negative = active | 1.9% of 340,000 active | purified B. subtilis ClpP, FRET peptide cleavage, 20 min | AID 651965, 2013; active means well fitted falling curve with a large enough effect; inconclusive means small, poorly fitted or top-dose-only effect; inactive means no such curve, though single readings can be large or run the other way; further: the source files actives as falling curves though it sought activators and does not explain the sign; nearly all actives have a fitted effect of over 65% in size
Target sequence (P80244 whole entry, looked up): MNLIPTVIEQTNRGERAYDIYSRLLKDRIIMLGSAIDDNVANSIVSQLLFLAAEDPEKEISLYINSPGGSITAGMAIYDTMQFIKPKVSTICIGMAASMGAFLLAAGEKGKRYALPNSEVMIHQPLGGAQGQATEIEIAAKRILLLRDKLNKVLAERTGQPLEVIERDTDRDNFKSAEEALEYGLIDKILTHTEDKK
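FRET quenching reversal measured ClpP activation: 10 microg/mL B. subtilis ClpP at pH 8 with the FRET-FV decapeptide, read at 430 nm after 320 nm excitation. The 20-min minus 0-min signal was scaled between DMSO/no-enzyme wells and ADEP (5.8 microM final).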
PINK1 expr mod: PINK1 expression modulation; PINK1 immunofluorescence, high-content cytometry, 24 h; Potency, µM (doses to about 76.6 µM), inactives show top-dose activation (PINK1 increase), actives largely listed as activators; 0.2% of 410,000 active; AID 624263; active means well fitted activation curve with a large enough effect; inconclusive means small, poorly fitted or top-dose-only effect; cell line not stated here; further: % of control where 0% means no effect; nearly all actives have a fitted effect of over 65% in size
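Fluorescence from anti-PINK1 antibody, together with nuclear and cell stains, was scanned on a laser-scanning cytometer. Before staining, stable-line cells were incubated 24 hours with compounds at 5 concentrations; primary antibody 12 h at 10 degrees C.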
Gal4-VP16 FLuc: Gal4-VP16 reporter inhibition counter-screen | 3.5% of 310,000 active | Drosophila S2 Gal4-VP16 UAS-luciferase, luminescence, 20 h | Potency, µM (series often up to 53.6 µM), inactives show top-dose activity, negative = inhibition, usual class: inhibitors | AID 2546;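 further: Gal4-VP16 expression switched on by copper sulfate through the metallothionein promoter; on the % scale 0 is the no-effect control and ±100 the full control effect; nearly all actives have a fitted effect of over 50% in size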
Sfp inh: blocks B. subtilis Sfp PPTase activity; Q9F4F7; Biochemical Sfp PPTase activity, qHTS; Potency, µM, for inactives: largest response in the series, negative = inhibition, usual class: inhibitors; 3.5% of 310,000 active; AID 1490;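 further: the enzyme is Sfp with the accession as filed and its product quenches rhodamine fluorescence; 0% = enzyme reaction without inhibitor and -100% = no enzyme wells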
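Compounds were incubated with enzyme (final 15 nM) for 15 min at room temperature before substrate addition started the reaction. Fluorescence at 525 nm excitation, 598 nm emission was recorded immediately and after 30 minutes.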
RORgamma inh: ROR gamma (mouse) transcription inhibition | Drosophila S2 Gal4-RORgamma UAS-luciferase reporter, 20 h | Potency, µM (top dose mostly 53.6 µM), for inactives: at the top dose activity change, negative = inhibition, usual class: inhibitors | 5.4% of 310,000 active; further: on the % scale 0 is the no-effect control and ±100 the full control effect; nearly all actives have a fitted effect of over 60% in size
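Compounds are pin-transferred onto Drosophila Schneider cells expressing a copper-inducible Gal4–ROR gamma transactivation domain fusion. After 1 hr, copper sulfate is added to 700 uM final; luciferase is read 20 hr later.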
Starred values were filed as active, the others as inactive; ? = inconclusive; / = no result shown; [ ] = dose if it differs, or a comment. Unless noted, the call rests on the fitted dose curve; in most records, active means well fitted curve in the direction sought with a large enough effect; inconclusive means small, poorly fitted or top-dose-only effect, or another doubt; inactive means no such curve, though single readings can be large; an effect the other way counts as inactive or inconclusive. Potency means the concentration at half of the fitted maximal effect.

SMILES	Epigenetic derep	ClpP mod	PINK1 expr mod	Gal4-VP16 FLuc	Sfp inh	RORgamma inh
Cc1cccc(NC(=O)CN2C(=O)N/C(=C/c3ccc(-c4cccc(C(=O)O)c4C)o3)C2=O)c1	2.3%	/	2.9%	-2.5%[10 µM]	31.6µM*	-24.1%
Cc1cc(/C=C/c2ccnc3ccccc23)ccc1N(C)C	/	-1.4%	/	/	/	/
CCn1ccc2cc(S(=O)(=O)N3CCCN(C(=O)Nc4ccccc4C(F)(F)F)CC3)ccc21	-1.7%	0.2%	0.2%	/	/	/
COc1ccc2oc(=O)c(/C(C)=N/NC(=O)c3ccncc3)cc2c1	0.0%	-1.7%	0.9%	?	-6.1%	12.6µM*
O=CN1CCN(C2CC(=O)N(c3ccc(Br)cc3)C2=O)CC1 (stereo not drawn)	-0.7%	35.5µM*	-1.6%	-7.4%	-0.3%	3.0%
Cc1ccc2cc(CN(Cc3ccco3)S(=O)(=O)c3c(C)ccc4nsnc34)c(=O)[nH]c2c1	1.0%	-12.5%	1.3%[38.3 µM]	-1.0%	15.8µM*	-2.3%
O=C(CCc1ccccc1)NCCc1csc(-c2cccc(F)c2)n1	0.0%	-8.2%	2.2%	/	/	/
COc1cc(/C=N/NC(=O)C2C3CCCCC32C)cc(Br)c1O (stereo not drawn)	-2.1%	?	2.5%	5.01µM*	14.1%	7.08µM*
CCC(Sc1nc2ccncc2[nH]1)C(=O)Nc1ccc(F)cc1 (stereo not drawn)	-2.9%	-2.9%	-0.4%	/	/	/
S=C(NCCc1ccccc1)N1CCN(C(c2ccccc2)c2ccccc2)CC1	-1.5%	-1.7%	-3.1%	?	1.8%	10µM*
CCOC(=O)CC1C(=O)NCCN1c1nc2ccc(C)cn2c(=O)c1/C=C1\SC(=S)N(CC(C)C)C1=O (stereo not drawn)	3.55µM*	/	23.6%	-2.5%	-3.6%	44.6%
Cc1cccc(Cc2cnc(NC(=O)C3=NCCN3)s2)c1	-3.6%	-7.8%	2.4%	7.94µM*	19.8%	3.55µM*
Clc1ccc2ncnc(NCc3ccc4c(c3)OCO4)c2c1	1.1%	/	/	7.94µM*	5.3%	?
COc1cc(=O)n2c(c1C(=O)N(C)Cc1ccsc1)CCN(Cc1c(C)nc3sccn13)CC2	/	/	0.2%	/	/	/
COCC(C)NC(=O)C1=CC(c2ccc3c(c2)OCO3)=NS(=O)(=O)N1C (stereo not drawn)	-4.2%	-1.3%	-0.2%	/	/	/
CCn1ccnc1CN1CCCC(CO)(Cc2cccc(OC)c2)C1 (stereo not drawn)	-1.1%	/	0.7%	10.3%	2.0%	-30.0%
O=C(NC(=S)Nc1nc(-c2ccc(Br)cc2)cs1)c1cccnc1	-2.0%	2.1%	23.6%[38.3 µM]	?	-3.3%	1.12µM*
COc1ccc(N(C)S(=O)(=O)c2cccc(C(=O)Nc3nnc(C4CC4)s3)c2)cc1	-6.1%	/	0.9%	-7.1%	-4.7%	-1.6%
O=C(O)CNS(=O)(=O)Cc1ccccc1	1.9%	-2.2%	0.9%	-11.7%	12.9%	19.0%
Cc1cccc(-n2nc(C)c(C(=O)Nc3cc(C)ccc3C)c2-n2cccc2)c1	4.8%	?	-1.8%	/	/	/
O=C(c1cc2nc(-c3ccccc3)cc(C(F)(F)F)n2n1)N1CCCC1	/	-2.7%	1.3%	/	/	/
COc1ccc(Cl)cc1NC(=O)CN(C)C1CCCCC1	0.0%	-1.1%	0.6%	-9.4%	6.0%	-2.5%
COn1c(=S)[nH]c2ccccc2c1=O	-0.7%	-1.9%	-0.5%[38.3 µM]	2.0%	-9.4%	?
O=C(O)c1cccc(Cn2c(Cl)c(/C=N/NC(=O)c3ccc(O)cc3)sc2=O)c1	8.4%	/	0.0%	-25.4%	25.1%	?
O=C(NCc1ccc(Cl)cc1)c1ccc2oc(=O)n(Cc3ccccc3)c2c1	-6.6%	-2.2%	0.5%	/	/	/
CCOc1ccccc1-c1nnc2n1N=C(c1cccc(OC)c1)CS2	/	/	/	?	-28.9%	?
S=C(c1ccc(OCc2ccccc2)cc1)N1CCCC1	/	0.3%	1.3%	?	6.8%	?
O=c1c(-c2ccc3c(c2)OCCO3)coc2cc(O)cc(O)c12	0.9%	-0.2%	9.1%	/	20µM*	41.3%[0.365 µM]
COc1cc([N+](=O)[O-])ccc1NC(=S)NC(=O)CC(C)(C)C	1.3%	3.3%	2.4%	-6.0%	23.0%	10µM*

Assay outcomes from PubChem BioAssay.
